Measurements: PubChem BioAssay (NCATS)
Unmarked numbers belong to inactive results. The call rests on the fitted dose curve.

Experiment: qHTS drug screen for cell cycle checkpoint inhibitors in PARPi-resistant BRCA-mutant ovarian cancer cell lines. (AID 1963452)
Conditions: PEO1/OlaR viability, CellTiter-Glo luminescence, 96 h; hits give low values
How it was run: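 PEO1, PEO4 and PEO1/OlaR ovarian cancer cells, 600 per well, exposed 96 h at 37C to a dilution series. Viability read by CellTiter-Glo luminescence, normalized to DMSO and empty wells; activity summarized as Z-AUC.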

Compound | Z-AUC
O=C(NCC1CCCCN1)c1cc(OCC(F)(F)F)ccc1OCC(F)(F)F (stereo unspecified) | -0.39
CN(C)c1ccc(O)c2c1C[C@H]1C[C@H]3[C@H](N(C)C)C(=O)C(C(N)=O)=C(O)[C@@]3(O)C(=O)C1=C2O | 0.306
O=C(CCc1ccc(O)cc1)c1c(O)cc(O)cc1O | -0.868
Cc1cccc(CN2CCN(C(c3ccccc3)c3ccc(Cl)cc3)CC2)c1 (stereo unspecified) | -1.46
C[C@H](Cc1ccc(O)c(O)c1)[C@@H](C)Cc1ccc(O)c(O)c1 | 1.18
NCCCCNCCCN | 0.434
Nc1nc(OCc2ccccc2)c2[nH]cnc2n1 | 0.131
CC(C)Oc1ccc2c(=O)c(-c3ccccc3)coc2c1 | 0.208
CC(C)c1ccc2c(c1)c(SC(C)(C)C)c(CC(C)(C)C(=O)O)n2Cc1ccc(Cl)cc1 | 1.24
Oc1ccc(-c2nc(-c3ccc(F)cc3)c(-c3ccncc3)[nH]2)cc1 | 1.12
CC(=O)N1CCN(c2ccc(OC[C@H]3CO[C@](Cn4ccnc4)(c4ccc(Cl)cc4Cl)O3)cc2)CC1 | 0.477
Nc1nc(N)c(N=O)c(OCC2CCCCC2)n1 | -0.0306
Clc1ccc(C(Cn2ccnc2)OCc2c(Cl)cccc2Cl)c(Cl)c1 (stereo unspecified) | 0.975
O=Nc1c(-c2c(O)[nH]c3cc(Br)ccc23)[nH]c2ccccc12 | -0.607
NC(=NCc1ccccc1)NC(=O)c1nc(Cl)c(N)nc1N | -0.929
Clc1ccc2c(N3CCN(CCCN4CCN(c5ccnc6cc(Cl)ccc56)CC4)CC3)ccnc2c1 | 0.751
